From PubChem BioAssay (NCI)
This is part of a sample that, as a whole, favours compounds with a hit. Of some 83,000 tested, about 20% had one in any assay.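 Single-concentration screen, 48 h exposure, 96-well plates. Endpoint: percent growth. Below 10 = active.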 A number with no mark means an inactive call. Activity calls are given as the source filed them.

System: HL-60(TB) leukemia
Test: NCI-60 one-dose screen, 48 h (100 = growth as untreated, 0 = no growth, -100 = all killed)
Settings: 10 µM unless noted

| Structure (SMILES) | growth |
| --- | --- |
| O=C1N(c2ccccc2)C(=S)N[C@]12[C@H](c1ccccc1)C1CCCN1[C@]21C(=O)NC2C=CC(Cl)=C[C@H]21 (stereo not given in full) | 81.5% |
| CCN(CC)CCCNc1cc(OC)cc2nc3cc(Cl)ccc3nc12 | -9.05% (active) |
| Cc1nn(-c2ccc([N+](=O)[O-])cc2)c2ncnc(N/N=C/c3ccccc3O)c12 | -0.479% (active) |
| Cc1nc([N+](=O)[O-])c(Sc2nncc(-c3ccccc3)n2)n1C | 91.7% |
| CCOC(=O)c1cn2ncnc(Oc3ccc(NC(=O)NC4CC4)c(F)c3)c2c1C | 70.9% |
| c1ccc(N(c2ccccc2)c2ccccc2)cc1 | 94.2% |
| CCc1nc(C)cn1C(=O)OCc1nc2nc(Cl)nc(N3CCOCC3)c2[nH]1 | -23.1% (active) |
| COc1ccc(/C(C)=C(\c2ccc(Cl)cc2)c2ccc(OCCN3CCCCCC3)cc2)cc1F | -15.4% (active) |
| CCCCCCCCCCCCNC(=O)[C@H]1CSC(c2ccc(OC)c(F)c2)N1 (stereo not given in full) | -70.3% (active) |
| C=C[C@@H]1C[C@H](O)Cc2cc(F)ccc2N1 | -2.59% (active) |
| COc1cc(-c2nn(-c3cccc(NC(=O)CCN4CCN(c5ccccc5)CC4)c3)cc2-c2ccncc2)ccc1Cl | 13% |
| C=C(c1ccc(C(=O)O)cn1)c1cc2c(cc1C)C(C)(C)CCC2(C)C | 84.9% |
| O=C1Nc2cc(-c3cccc([N+](=O)[O-])c3)ccc2/C1=C/c1ccc[nH]1 | 101% |
| COc1ccc(NC(=O)CSc2nc3ccccc3c(=O)n2-c2ccccc2C(F)(F)F)c(OC)c1OC | 103% |
| CC(/C=N/NC(=O)c1cc(-c2ccco2)[nH]n1)=C\c1ccccc1 | 99% |
| CN1/C(=C\C(I)C(I)C2=[N+](C)c3ccccc3C2(C)C)C(C)(C)c2ccccc21 (stereo not given) | -20.1% (active) |
| Cn1nc(C(F)(F)F)c(-c2ccc(Cl)c(C(F)(F)F)c2)c1-c1ccc(OCc2ccc(Cl)cc2)cc1O | 9.3% (active) |
| CCCCCCCCn1ccc2cc(NC(=O)CN3CCN(c4nc(C)cc(N5CCCCC5)n4)CC3)ccc21 | 71% |
| CCN1C(=O)N(CC)C2Nn3c(s/c(=C4\C(=O)N(C5CCCC5)c5ccccc54)c3=O)=NC21 (stereo not given) | 29.8% |
| CCN(CC)CCN1c2nc3ccccc3cc2Sc2cc3ccccc3nc21 | -21.1% (active) |

| Structure (SMILES) | growth |
| --- | --- |
| CCC(=O)c1ccc(Cl)s1 | 70.4% |
| O=C1/C(=C/c2ccc(Cl)cc2)CN(Cc2cn(CCCNc3ccnc4cc(Cl)ccc34)nn2)C/C1=C\c1ccc(Cl)cc1 | -46.7% (active) |
| NC1(C(=O)O)CSSC1 | 4.59% (active) |
| CN1C(=O)NC(c2ccc3c(c2)OCO3)C=C1c1ccccc1 (stereo not given) | 99% |
| CC(C)=CCc1cc(O)c(O)c2oc3cc(O)cc(O)c3c(=O)c12 | 103% |
| COc1ccc(-c2cc(-c3cccnc3)nc3sc(C(=O)Nc4ccccc4)c(N)c23)cc1OC | 60.2% |
| CCCCCCCCC/C(=N\NC(=O)c1ccncc1)c1ccc(O)c(O)c1O | 0.166% (active) |
| Nc1cc2c([nH]c[n+]2CC#CCCl)c(SCC#CCCl)n1 | -17.8% (active) |
| COC1OC(C(COC(C)=O)OC(C)=O)C(OC(C)=O)C(OC(C)=O)C1OC(C)=O (stereo not given) | 132% |
| COc1cc(-c2nn(-c3ccc(NC(=O)Nc4ccc(Cl)c(C(F)(F)F)c4)cc3)cc2-c2ccncc2)ccc1Cl | 1.53% (active) |
| N#CC1c2ccccc2C=CN1C(=O)N(c1ccccc1)c1ccccc1 (stereo not given) | -8.07% (active) |
| N#C/C(C(=O)c1ccccc1)=C1/C(=O)Nc2ccc(F)cc21 | 130% |
| CC(C)C[C@H](NC(=O)[C@H](Cc1ccccc1)n1ccc(N2CCCCC2)cc1=O)B(O)O | 1.9% (active) |
| O=C(/C=C/c1ccc(Cl)cc1)c1cccc(OCCCOc2cccc(C(=O)/C=C/c3ccc(Cl)cc3)c2)c1 | 96.2% |
| CSc1cnc2ccccc2n1 | 90.3% |
| COc1ccc(-c2cc(/C=C3\C(=O)Nc4ccc(OC)cc43)[nH]n2)cc1 | -0.36% (active) |
| CC(=O)Cc1ccccn1 | 85.4% |
| CSC1=Nc2c(c(C)c(-c3ccccc3)n2CCCCl)C2=NC(=O)CN12 | 27.4% |
| COC(=O)c1ccc2nc(-c3cc4ccccc4n3C)n(CCCCOc3cc4c(cc3OC)C(=O)N3CCC[C@H]3C=N4)c2c1 | -36.2% (active) |
| CCCN1C(=O)/C(=c2\sc3n(c2=O)NC2C(N=3)N(CC)C(=O)N2CC)c2ccccc21 (stereo not given) | -18.4% (active) |
